# Reference: PubChem BioAssay (NCI)
# This is part of a sample that, as a whole, favours compounds with a hit. Of some 79,000 tested, about 15% had one in any assay. Values without a mark were called inactive. The source made the active and inactive calls. No stated cut-off is given here; in the data, active means growth inhibition above about 70%; inactive means the rest.
# Legend:
# [1] = NCI Yeast Anticancer Drug Screen. Data for the rad52 strain (AID 147);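 further: 0% = growth of vehicle-treated control cultures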; settings: S. cerevisiae rad52 mutant growth inhibition, stronger effect = higher value
# Method in brief: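 Inhibition of yeast growth, referenced to vehicle controls, was the measured output for a strain with defective DNA damage repair.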
# [2] = NCI Yeast Anticancer Drug Screen. Data for the wt1 strain (AID 149);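 further: 0% = growth of vehicle-treated wt1 cultures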; settings: S. cerevisiae wt1 strain (SPY 50644) growth inhibition, stronger effect = higher value
# Method in brief: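 wt1 yeast, compound-treated; % growth inhibition vs vehicle control.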
# [3] = NCI Yeast Anticancer Drug Screen. Data for the rad50EPP+ strain (AID 151);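 further: 0% = growth of vehicle-treated control cultures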; settings: S. cerevisiae rad50 mutant strain, stronger effect = higher value
# Method in brief: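 Genetically defined yeast (rad50EPP+, DNA damage repair alteration) is grown with compound, and inhibition of growth is expressed relative to vehicle-treated controls.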
# [4] = NCI Yeast Anticancer Drug Screen. Data for the mgt1 strain (AID 153); settings: S. cerevisiae mgt1 mutant growth inhibition, stronger effect = higher value
# Method in brief: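 In the mgt1 strain, test compounds were added and growth inhibition was determined relative to vehicle-treated controls.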
# [5] = NCI Yeast Anticancer Drug Screen. Data for the rad50 strain (AID 155);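 further: 0% = growth of vehicle-only cultures of the same strain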; settings: S. cerevisiae rad50 strain growth inhibition, stronger effect = higher value
# Method in brief: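 Genetically altered yeast (DNA repair pathway); compound treatment; growth inhibition vs vehicle ctrl.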
# [6] = NCI Yeast Anticancer Drug Screen. Data for the mec2-1 strain (AID 157); settings: S. cerevisiae mec2-1 strain, stronger effect = higher value
# Method in brief: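 Each compound was tested on mec2-1 yeast, a strain altered in DNA damage repair or cell cycle control. Growth inhibition is reported relative to vehicle.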
# [7] = NCI Yeast Anticancer Drug Screen. Data for the rad14 strain (AID 159);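 further: 0% = growth of vehicle-treated control cultures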; settings: S. cerevisiae rad14 strain growth inhibition, stronger effect = higher value
# Method in brief: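 Test compounds were applied to a repair-deficient yeast strain. Its growth was then compared with that of cultures given vehicle alone, and inhibition was expressed relative to those controls.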
# [8] = NCI Yeast Anticancer Drug Screen. Data for the sgs1 mgt1 strain (AID 161);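 further: 0% = growth of cultures given vehicle only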; settings: S. cerevisiae sgs1 mgt1 strain, stronger effect = higher value
# Method in brief: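 Read-out: growth inhibition vs vehicle controls. Cells: mutant yeast strain deficient in DNA damage repair.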
# [9] = NCI Yeast Anticancer Drug Screen. Data for the CLN2oe strain (AID 163);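 further: 0% = growth of vehicle-only control cultures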; settings: S. cerevisiae CLN2oe strain, stronger effect = higher value
# Method in brief: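 First, the altered yeast strain was treated with each compound; second, its growth was measured; finally, inhibition was derived by comparison with vehicle controls.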
# [10] = NCI Yeast Anticancer Drug Screen. Data for the cln2 rad14 strain (AID 165);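 further: 0% = growth equal to vehicle treated cultures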; settings: S. cerevisiae cln2 rad14 strain, stronger effect = higher value
# Method in brief: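 Test compounds were added to cln2 rad14 yeast cultures; inhibition of growth was then determined by comparison with vehicle treatment.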
# [11] = NCI Yeast Anticancer Drug Screen. Data for the bub3 strain (AID 167); settings: S. cerevisiae bub3 mutant strain, stronger effect = higher value
# Method in brief: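 Yeast carrying a defined mutation is treated with each compound, and growth is compared with that of vehicle-exposed cells to give inhibition.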
# [12] = NCI Yeast Anticancer Drug Screen. Data for the wt2 strain (AID 169);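 further: 0% = growth of vehicle-treated yeast cultures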; settings: S. cerevisiae wt2 strain growth inhibition, stronger effect = higher value
# Method in brief: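 The panel's yeast strains carry defined changes in DNA repair or cell cycle genes. Each strain is grown with compound, and growth loss is scored relative to vehicle.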
# [13] = NCI Yeast Anticancer Drug Screen. Data for the mlh1 strain (AID 171);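 further: 0% = growth of vehicle-treated control cultures of the same strain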; settings: S. cerevisiae mlh1 strain growth inhibition, stronger effect = higher value
# Method in brief: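 Inhibition values reflect reduced yeast growth in the presence of compound, referenced to vehicle controls, using a strain chosen for its alteration in DNA repair or cell cycle control.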
# [14] = NCI Yeast Anticancer Drug Screen. Data for the sgs1 strain (AID 173);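 further: 0% = growth of vehicle-only control cultures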; settings: S. cerevisiae sgs1 mutant, stronger effect = higher value
# Method in brief: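 Vehicle-treated cultures served as reference for growth inhibition of a yeast strain altered in DNA damage repair or cell cycle control after compound exposure.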
# [15] = NCI Yeast Anticancer Drug Screen. Data for the mlh1 rad18 strain (AID 175); settings: S. cerevisiae mlh1 rad18 strain growth inhibition, stronger effect = higher value
# Method in brief: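 Inhibition values reflect reduced growth of mutant yeast versus vehicle-treated controls following compound exposure; the mutations affect DNA damage repair.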
# [16] = NCI Yeast Anticancer Drug Screen. Data for the rad18 strain (AID 177); settings: S. cerevisiae rad18 mutant growth inhibition, stronger effect = higher value
# Method in brief: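 Steps: expose repair-mutant yeast to compound; measure growth; express as inhibition relative to vehicle control.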
# [17] = at 5.0 µM (retest, dose inferred, filed as 0.5)
# [18] = at 50.0 µM (retest, dose inferred, filed as 5.0)
structure (smiles),measurement,setting,value
O=c1[nH]c2ccccc2c2nc3ccccc3n12,growth inhibition,[1]; at 1.2 µM,-43%
same,growth inhibition,[1]; at 3.7 µM,-34%
same,growth inhibition,[1]; at 11.0 µM,8%
same,growth inhibition,[1]; at 33.0 µM,72% (active)
same,growth inhibition,[1]; at 100.0 µM,70% (active)
same,growth inhibition,[2]; at 1.2 µM,-39%
same,growth inhibition,[2]; at 3.7 µM,-44%
same,growth inhibition,[2]; at 11.0 µM,-8%
same,growth inhibition,[2]; at 33.0 µM,3%
same,growth inhibition,[2]; at 100.0 µM,-17%
same,growth inhibition,[3]; at 1.2 µM,10%
same,growth inhibition,[3]; at 3.7 µM,16%
same,growth inhibition,[3]; at 11.0 µM,48%
same,growth inhibition,[3]; at 33.0 µM,90% (active)
same,growth inhibition,[3]; at 100.0 µM,92% (active)
same,growth inhibition,[4]; at 1.2 µM,-34%
same,growth inhibition,[4]; at 3.7 µM,-14%
same,growth inhibition,[4]; at 11.0 µM,26%
same,growth inhibition,[4]; at 33.0 µM,40%
same,growth inhibition,[4]; at 100.0 µM,8%
same,growth inhibition,[5]; at 1.2 µM,-17%
same,growth inhibition,[5]; at 3.7 µM,-6%
same,growth inhibition,[5]; [17],51%
same,growth inhibition,[5]; at 11.0 µM,77% (active)
same,growth inhibition,[5]; at 33.0 µM,78% (active)
same,growth inhibition,[5]; [18],94% (active)
same,growth inhibition,[5]; at 50.0 µM,15.6%
same,growth inhibition,[5]; at 100.0 µM,88% (active)
same,growth inhibition,[6]; at 1.2 µM,-48%
same,growth inhibition,[6]; at 3.7 µM,-50%
same,growth inhibition,[6]; [17],62%
same,growth inhibition,[6]; at 11.0 µM,-41%
same,growth inhibition,[6]; at 33.0 µM,-42%
same,growth inhibition,[6]; [18],97% (active)
same,growth inhibition,[6]; at 50.0 µM,12.7%
same,growth inhibition,[6]; at 100.0 µM,12%
same,growth inhibition,[7]; at 1.2 µM,-39%
same,growth inhibition,[7]; at 3.7 µM,-43%
same,growth inhibition,[7]; at 11.0 µM,-50%
same,growth inhibition,[7]; at 33.0 µM,7%
same,growth inhibition,[7]; at 100.0 µM,-8%
same,growth inhibition,[8]; [17],-17%
same,growth inhibition,[8]; [18],22%
same,growth inhibition,[9]; at 1.2 µM,12%
same,growth inhibition,[9]; at 3.7 µM,-2%
same,growth inhibition,[9]; at 11.0 µM,15%
same,growth inhibition,[9]; at 33.0 µM,40%
same,growth inhibition,[9]; at 100.0 µM,26%
same,growth inhibition,[10]; [17],33%
same,growth inhibition,[10]; [18],59%
same,growth inhibition,[11]; at 1.2 µM,-11%
same,growth inhibition,[11]; at 3.7 µM,5%
same,growth inhibition,[11]; [17],45%
same,growth inhibition,[11]; at 11.0 µM,11%
same,growth inhibition,[11]; at 33.0 µM,60%
same,growth inhibition,[11]; [18],74% (active)
same,growth inhibition,[11]; at 100.0 µM,42%
same,growth inhibition,[12]; at 1.2 µM,-53%
same,growth inhibition,[12]; at 3.7 µM,-47%
same,growth inhibition,[12]; at 11.0 µM,-47%
same,growth inhibition,[12]; at 33.0 µM,-15%
same,growth inhibition,[12]; at 100.0 µM,26%
same,growth inhibition,[13]; at 1.2 µM,-40%
same,growth inhibition,[13]; at 3.7 µM,-22%
same,growth inhibition,[13]; at 11.0 µM,-14%
same,growth inhibition,[13]; at 33.0 µM,38%
same,growth inhibition,[13]; at 100.0 µM,37%
same,growth inhibition,[14]; at 1.2 µM,-43%
same,growth inhibition,[14]; at 3.7 µM,-58%
same,growth inhibition,[14]; at 11.0 µM,-64%
same,growth inhibition,[14]; at 33.0 µM,23%
same,growth inhibition,[14]; at 100.0 µM,-14%
same,growth inhibition,[15]; [17],49%
same,growth inhibition,[15]; [18],86% (active)
same,growth inhibition,[15]; at 50.0 µM,47.1%
same,growth inhibition,[16]; at 1.2 µM,-29%
same,growth inhibition,[16]; at 3.7 µM,-22%
same,growth inhibition,[16]; at 11.0 µM,-20%
same,growth inhibition,[16]; at 33.0 µM,27%
same,growth inhibition,[16]; at 100.0 µM,9%
CCOC(=O)C1=C(C)NC(C)=C(C(=O)OCC)C1c1ccccc1Cl,growth inhibition,[1]; at 1.2 µM,-25%
same,growth inhibition,[1]; at 3.7 µM,-10%
same,growth inhibition,[1]; at 11.0 µM,4%
same,growth inhibition,[1]; at 33.0 µM,42%
same,growth inhibition,[1]; at 100.0 µM,93% (active)
same,growth inhibition,[2]; at 1.2 µM,-8%
same,growth inhibition,[2]; at 3.7 µM,3%
same,growth inhibition,[2]; at 11.0 µM,-6%
same,growth inhibition,[2]; at 33.0 µM,40%
same,growth inhibition,[2]; at 100.0 µM,95% (active)
same,growth inhibition,[3]; at 1.2 µM,-5%
same,growth inhibition,[3]; at 3.7 µM,13%
same,growth inhibition,[3]; at 11.0 µM,9%
same,growth inhibition,[3]; at 33.0 µM,17%
same,growth inhibition,[3]; at 100.0 µM,26%
same,growth inhibition,[4]; at 1.2 µM,14%
same,growth inhibition,[4]; at 3.7 µM,14%
same,growth inhibition,[4]; at 11.0 µM,19%
same,growth inhibition,[4]; at 33.0 µM,54%
same,growth inhibition,[4]; at 100.0 µM,96% (active)
same,growth inhibition,[5]; at 1.2 µM,9%
same,growth inhibition,[5]; at 3.7 µM,23%
same,growth inhibition,[5]; [17],54%
same,growth inhibition,[5]; at 11.0 µM,29%
same,growth inhibition,[5]; at 33.0 µM,48%
same,growth inhibition,[5]; [18],100% (active)
same,growth inhibition,[5]; at 50.0 µM,90% (active)
same,growth inhibition,[5]; at 100.0 µM,91% (active)
same,growth inhibition,[6]; at 1.2 µM,8%
same,growth inhibition,[6]; at 3.7 µM,-2%
same,growth inhibition,[6]; [17],52%
same,growth inhibition,[6]; at 11.0 µM,-2%
same,growth inhibition,[6]; at 33.0 µM,51%
same,growth inhibition,[6]; [18],99% (active)
same,growth inhibition,[6]; at 50.0 µM,91.7% (active)
same,growth inhibition,[6]; at 100.0 µM,95% (active)
same,growth inhibition,[7]; at 1.2 µM,-4%
same,growth inhibition,[7]; at 3.7 µM,-10%
same,growth inhibition,[7]; at 11.0 µM,10%
same,growth inhibition,[7]; at 33.0 µM,53%
same,growth inhibition,[7]; at 100.0 µM,93% (active)
same,growth inhibition,[8]; [17],-15%
same,growth inhibition,[8]; [18],91% (active)
same,growth inhibition,[9]; at 1.2 µM,-13%
same,growth inhibition,[9]; at 3.7 µM,-22%
same,growth inhibition,[9]; at 11.0 µM,38%
same,growth inhibition,[9]; at 33.0 µM,56%
same,growth inhibition,[9]; at 100.0 µM,94% (active)
same,growth inhibition,[10]; [17],43%
same,growth inhibition,[10]; [18],90% (active)
same,growth inhibition,[11]; at 1.2 µM,35%
same,growth inhibition,[11]; at 3.7 µM,34%
same,growth inhibition,[11]; [17],26%
same,growth inhibition,[11]; at 11.0 µM,4%
same,growth inhibition,[11]; at 33.0 µM,62%
same,growth inhibition,[11]; [18],84% (active)
same,growth inhibition,[11]; at 100.0 µM,95% (active)
same,growth inhibition,[12]; at 1.2 µM,14%
same,growth inhibition,[12]; at 3.7 µM,11%
same,growth inhibition,[12]; at 11.0 µM,20%
same,growth inhibition,[12]; at 33.0 µM,49%
same,growth inhibition,[12]; at 100.0 µM,96% (active)
same,growth inhibition,[13]; at 1.2 µM,-38%
same,growth inhibition,[13]; at 3.7 µM,-31%
same,growth inhibition,[13]; at 11.0 µM,-25%
same,growth inhibition,[13]; at 33.0 µM,41%
same,growth inhibition,[13]; at 100.0 µM,93% (active)
same,growth inhibition,[14]; at 1.2 µM,26%
same,growth inhibition,[14]; at 3.7 µM,28%
same,growth inhibition,[14]; at 11.0 µM,38%
same,growth inhibition,[14]; at 33.0 µM,67%
same,growth inhibition,[14]; at 100.0 µM,96% (active)
same,growth inhibition,[15]; [17],36%
same,growth inhibition,[15]; [18],99% (active)
same,growth inhibition,[15]; at 50.0 µM,90.4% (active)
same,growth inhibition,[16]; at 1.2 µM,2%
same,growth inhibition,[16]; at 3.7 µM,18%
same,growth inhibition,[16]; at 11.0 µM,20%
same,growth inhibition,[16]; at 33.0 µM,50%
same,growth inhibition,[16]; at 100.0 µM,93% (active)
